Usually inhibition stands for the relative decrease from the control value, in per cent.

Inhibition data for 35 molecules are collected here from PubChem BioAssay AID485344 (National Center for Advancing Translational Sciences (NCATS), 2010).

SMILES strings stand for the structures. Screen size: about 340,000 compounds; about 6,900 (2%) were called active. This is one part of a sample in which actives are shown more often than they occur. No stated cut-off is given here; in the data, active means inhibition above about 30%; inactive means below that, where a call was filed.

D(2) dopamine receptor (Homo sapiens), sequence (P14416 whole entry, looked up): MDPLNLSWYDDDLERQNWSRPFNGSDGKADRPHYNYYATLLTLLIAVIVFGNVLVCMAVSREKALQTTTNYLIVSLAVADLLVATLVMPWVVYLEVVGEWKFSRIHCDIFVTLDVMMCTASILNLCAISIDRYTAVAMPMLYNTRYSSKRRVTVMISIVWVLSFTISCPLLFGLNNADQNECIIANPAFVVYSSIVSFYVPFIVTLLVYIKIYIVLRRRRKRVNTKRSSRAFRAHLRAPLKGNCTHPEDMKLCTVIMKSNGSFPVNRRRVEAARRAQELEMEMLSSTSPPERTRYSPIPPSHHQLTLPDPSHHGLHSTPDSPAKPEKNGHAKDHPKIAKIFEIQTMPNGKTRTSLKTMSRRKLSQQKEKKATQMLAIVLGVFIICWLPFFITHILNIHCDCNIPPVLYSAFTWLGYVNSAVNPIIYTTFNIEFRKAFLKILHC

This assay has as its target D(2) dopamine receptor (Homo sapiens) (UniProt P14416). Nature of the assay: HTS Assay for Allosteric Antagonists of the Human D2 Dopamine Receptor: Primary Screen for Antagonists. Further: 0% is about no effect. Conditions: HEK293 TREx D2 cells, calcium flux, dopamine EC80; at 10 µM; stronger effect = higher value. The source says:
NIH Chemical Genomics Center [NCGC] NIH Molecular Libraries Probe Centers Network [MLPCN] MLPCN Grant: NS064831-01 Assay Submitter (PI): David Sibley Dopamine receptors (DARs) are involved in the etiology and/or therapy of a number of neuropsychiatric and endocrine disorders. For instance, all receptor-based antiparkinsonian drugs work via stimulating the D2 DAR subtype whereas all FDA-approved antipsychotic agents are antagonists of this receptor. […] There are three different types of allosteric modulators that we are seeking, two of which will stimulate or augment receptor signaling, allosteric agonists and potentiators, while the third, allosteric antagonists, will attenuate receptor signaling. The present primary screening assay measures compound antagonism after an EC80 addition of dopamine by tracking calcium flux in a […], inducible Hek293 Trex D2 cell line.
Freshly passaged cells are plated in 1536 well black, clear bottom plates at a density of 4000 cells/well in 3 ul of complete media containing 1x tetracycline inducer. After an overnight incubation at 30 C in 5% CO2, cells are loaded with 2 ul of the no wash Calcium Assay Kit (ABD Bioquest) and incubated at room temperature for 30 to 90 minutes. Agonist read: A 10 cycle (1 second/cycle) baseline measurement is taken and then the FDSS online 1536 pintool delivers 23 nl of compound library (as well as dopamine controls) to the plate. The plate is measured for kinetically at 1 cycle/sec for 180 seconds. Following the 180 second read, 1 ul of an EC80 (negative modulation assay) is delivered by an onboard pipette head. Measurements are taken kinetically for an additional 180 seconds.
(In general: Calcium assays in cells follow changes in intracellular calcium, usually with a dye or a luminescent sensor.)
With `COC(=O)C1=C(c2ccc(F)cc2OCc2ccccc2)C[C@@H]2CC[C@H]1N2C(=O)NCc1ccc(OC)c(OC)c1`, the inhibition is -1.84% (inactive).

In the case of `O=C(O)CCn1cc(C=C2C(=O)NC(=S)NC2=O)c(-c2cccc(Br)c2)n1`, the inhibition was 18.3% (inactive).

Turning to `CN1CCC(N(C)Cc2cccnc2)CC1`, the inhibition was 11.8% (inactive).

Turning to `NCC(O)c1ccc(O)cc1` (stereo not given), the inhibition is 32.1% (active).

As for `COc1ccccc1CN1CCN(C(=O)Cc2ccccc2)CC1`, the inhibition is -40.7% (inactive).

In the case of `Cn1c(O)c(C(=Nc2ccc(F)cc2)c2ccccc2)c(=O)n(C)c1=O`, the inhibition is -2.27% (inactive).

Turning to `CCOC(=O)C1(Cc2ccc(Cl)cc2)CCN(C(C)CCn2cccn2)CC1` (stereo not given), the inhibition is 77.6% (active).

With `COC(=O)C1=C(c2ccc(-c3ccccc3)c(F)c2)C[C@@H]2CC[C@H]1N2C(=O)NCc1ccc(F)cc1`, the inhibition was -5.61% (inactive).

Turning to `CCc1cccc2c(C#N)cn(CC(=O)N3CCOCC3)c12`, the inhibition is -4.1% (inactive).

`CCN1CCN(Cc2cc(OC)c3c(c2)OCO3)CC1`: the inhibition was -21.1% (inactive).

On to `COC(=O)C1=C(c2ccc(Cl)c(C(F)(F)F)c2)C[C@@H]2CC[C@H]1N2C(=O)NC1CC1`, for which the inhibition was -0.929% (inactive).

As to `COC(=O)C1=C(c2ccccc2OCc2ccccc2)C[C@@H]2CC[C@H]1N2C(=O)NCc1ccc(OC)cc1`, the inhibition is -2.56% (inactive).

With `COC(=O)C1=C(c2ccc(F)cc2OCc2ccccc2)C[C@@H]2CC[C@H]1N2C(=O)NCc1ccc2[nH]ccc2c1`, the inhibition was 4.27% (inactive).

Take `c1cncc(CNCCc2c[nH]c3ccccc23)c1`: the inhibition is 33% (active).

As to `COC(=O)C1=C(c2ccc(F)cc2OCc2ccccc2)C[C@@H]2CC[C@H]1N2C(=O)NCc1ccc(Cl)cc1`, the inhibition is -5.86% (inactive).

In the case of `Fc1cccc(F)c1CN1CCN(Cc2c(F)cccc2F)CC1`, the inhibition is -7.4% (inactive).

Turning to `COC(=O)C1=C(c2cccc(OCc3ccccc3)c2)C[C@@H]2CC[C@H]1N2C(=O)NNCc1ccccc1`, the inhibition was -6.45% (inactive).

As for `CC(C)c1ccc(O)c(CN2CCN(c3ccccc3)CC2)c1`, the inhibition is -16.3% (inactive).

In the case of `C[C@]12CC[C@H](O)C[C@H]1CC[C@@H]1C2CC[C@]2(C)[C@@H](C3=CC(=O)OC3)[C@@H](O)C[C@]12O` (stereo not given in full), the inhibition was 8.92% (inactive).

On to `c1cncc(CNC2=NCCC2)c1`, for which the inhibition was -1.77% (inactive).

Regarding `COc1ccc(CN2CCN(c3ccccc3F)CC2)c(OC)c1`, the inhibition is 76.4% (active).

In the case of `CCc1ccc(OCC(=O)N2CCN(CC(=O)Nc3ccccc3Cl)CC2)cc1`, the inhibition is -8.62% (inactive).

In the case of `Fc1ccc(N2CCN(Cc3ccc4c(c3)OCO4)CC2)cc1`, the inhibition is 65.6% (active).

With `COC(=O)C1=C(c2cccc(OCc3ccccc3)c2)C[C@@H]2CC[C@H]1N2C(=O)NCc1ccc(Br)cc1`, the inhibition was -11.9% (inactive).

Regarding `COc1ccc(C(=O)C2CN(C)CC2C(=O)c2ccc(OC)cc2)cc1` (stereo not given), the inhibition is 4.54% (inactive).

Consider `COC(=O)C1=C(c2ccc3ccccc3c2)C[C@@H]2CC[C@H]1N2C(=O)NCCO`, for which the inhibition was -12.6% (inactive).

With `Cc1cc(=O)oc2c(C)c(OCC(=O)N3CCN(Cc4ccc5c(c4)OCO5)CC3)ccc12`, the inhibition is 3.54% (inactive).

With `COc1ccc(CNCCc2c[nH]c3ccccc23)cc1OC`, the inhibition was 22.9% (inactive).

`Oc1cc2c(cc1CN1CCN(c3ccccc3)CC1)OCO2`: the inhibition is 108% (active).

Take `CN1CCC(OC(=O)c2cccc(F)c2)CC1`: the inhibition was 8.08% (inactive).

Take `Cc1ccc(C2CN(C)CC2C(=O)c2ccc(F)cc2)cc1` (stereo not given): the inhibition was 70% (active).

In the case of `CCOC(=O)C1(CCc2ccccc2)CCN(Cc2ccco2)CC1`, the inhibition is 1.26% (inactive).

In the case of `COC(=O)C1=C(c2ccc(Cl)c(C(F)(F)F)c2)C[C@@H]2CC[C@H]1N2C(=O)NC(C)C`, the inhibition is -9.37% (inactive).

Take `O=C(Cc1ccccc1[N+](=O)[O-])N1CCN(Cc2ccc3c(c2)OCO3)CC1`: the inhibition is -19.1% (inactive).

Consider `Cc1ccccc1NC(=O)COC(=O)c1cc(C)n(C2CC2)c1C`, for which the inhibition is 6.13% (inactive).
